PubChem BioAssay (Tox21)
Records with an inconclusive call do not appear. Activity calls are given as the source filed them. Unless noted, calls come from the whole dose curve; as a rule, active = well fitted curve in the direction sought with a large enough effect in the repeat runs; inconclusive = weak or mixed curves; inactive = no such curve, though single readings can be large; an effect the other way counts as inactive or inconclusive.

Legend:
[1] = qHTS assay to identify small molecule antagonists of the glucocorticoid receptor (GR) signaling pathway - cell viability counter screen (AID 720693); note: nearly all actives have a fitted effect of over 55% in size
[2] = qHTS assay for identifying genotoxic compounds that show differential cytotoxicity against isogenic chicken DT40 cell lines with known DNA damage response pathways - Rev3 mutant cell line (AID 743014); note: nearly all actives have a fitted effect of over 55% in size; note: potency is the fitted concentration of half-maximal effect
[3] = qHTS assay for identifying genotoxic compounds that show differential cytotoxicity against isogenic chicken DT40 cell lines with known DNA damage response pathways - Rad54/Ku70 mutant cell line (AID 743015); note: nearly all actives have a fitted effect of over 60% in size; note: potency is the fitted concentration of half-maximal effect
[4] = qHTS assay to identify small molecule antagonists of the androgen receptor (AR) signaling pathway - cell viability counter screen (AID 743033; note: nearly all actives have a fitted effect of over 45% in size)
[5] = qHTS assay to identify small molecule antagonists of the androgen receptor (AR) signaling pathway using the MDA cell line - cell viability counter screen (AID 743041; note: nearly all actives have a fitted effect of over 45% in size)
In short: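 Using the breast carcinoma line MDA-kb2 AR-luc, test chemicals were co-incubated with R1881 for 16 h; CellTiter-Fluor reagent, added at 15.5 h, provided a fluorescence measure of live cells.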

[6] = qHTS assay to identify small molecule antagonists of the thyroid receptor (TR) signaling pathway (AID 743065); note: nearly all actives have a fitted effect of over 55% in size; note: potency is the fitted concentration of half-maximal effect
In short: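 Antagonism measured as loss of luciferase signal in GH3 cells stably carrying a TRE-luciferase reporter, co-treated with compound and T3 (1 nM final) for 23.5 h at 37 C. Viability was read in the same well by CellTiter-Fluor.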

[7] = test system: thyroid hormone receptor (rat, GH3 cells); experiment: qHTS assay to identify small molecule agonists of the thyroid receptor (TR) signaling pathway (AID 743066; calls by dose curve)
[8] = qHTS assay to identify small molecule antagonists of the estrogen receptor alpha (ER-alpha) signaling pathway - cell viability counter screen (AID 743074; calls by dose curve; note: nearly all actives have a fitted effect of over 45% in size)
[9] = qHTS assay to identify small molecule antagonists of the estrogen receptor alpha (ER-alpha) signaling pathway using the BG1 cell line - cell viability counter screen (AID 743081);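 note: compound given together with 17beta-estradiol as the ER stimulus; series mostly up to about 70 µM; nearly all actives have a fitted effect of over 45% in size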
Aromatase (Homo sapiens) = Aromatase (Homo sapiens) (UniProt P11511); experiment: qHTS assay to identify aromatase inhibitors (AID 743083); note: series mostly up to about 70 µM; nearly all actives have a fitted effect of over 55% in size
[10] = qHTS assay to identify small molecule antagonists of the thyroid receptor (TR) signaling pathway - cell viability counter screen (AID 743064); note: nearly all actives have a fitted effect of over 50% in size; note: potency is the fitted concentration of half-maximal effect
In short: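 CellTiter-Fluor readout, 30 min at 37 °C/5% CO2, following 23.5 h incubation of GH3.TRE-Luc cells with test compound and 1 nM T3 (final).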

[11] = target: Estrogen receptor (Homo sapiens) (UniProt P03372); experiment: qHTS assay to identify small molecule antagonists of the estrogen receptor alpha (ER-alpha) signaling pathway (AID 743069; active = well fitted curve in the direction sought with a large enough effect in the signal ratio in the repeat runs, not every such curve was filed as active; the % refers to the signal ratio)
In short: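 Fluorescence intensity from a beta-lactamase FRET substrate served as the read-out. Cells: HEK293 with stably integrated ER-alpha-UAS-bla reporter. Agonist 17beta-estradiol was co-added with compounds; incubation 18 hr at 37C, substrate 2 hr at room temperature.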

[12] = target: Estrogen receptor (Homo sapiens) (UniProt P03372); experiment: qHTS assay to identify small molecule agonists of the estrogen receptor alpha (ER-alpha) signaling pathway (AID 743075; calls by dose curve)
[13] = target: Estrogen receptor (Homo sapiens) (UniProt P03372); experiment: qHTS assay to identify small molecule agonists of the estrogen receptor alpha (ER-alpha) signaling pathway using the BG1 cell line (AID 743079); note: nearly all actives have a fitted effect of over 20% in size; note: potency is the fitted concentration of half-maximal effect
[14] = qHTS assay to identify small molecule antagonists of the estrogen receptor alpha (ER-alpha) signaling pathway using the BG1 cell line (AID 743080; calls by dose curve;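 note: BG1 cells stimulated with 17beta-estradiol alongside compound; series mostly up to about 70 µM; nearly all actives have a fitted effect of over 25% in size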)
In short: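 Readout is ONE-Glo luminescence, taken 30 min at room temperature after reagent addition, preceded by a CellTiter-Fluor viability read; BG1-Luc-4E2 cells had received compound and 17beta-estradiol for 21.5 h at 37 C.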

[15] = target: Androgen receptor (Homo sapiens) (UniProt P10275); experiment: qHTS assay to identify small molecule agonists of the androgen receptor (AR) signaling pathway (AID 743036; active = well fitted activation curve with a large enough effect in the signal ratio in the repeat runs, with a control signal flat, not every such curve was filed as active; the % refers to the signal ratio)
In short: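 Following a 4 h settling period, AR-UAS-bla HEK293 cells were dosed with compounds for 16 h at 37C. A 2 h room-temperature incubation with LiveBLAzer B/G FRET substrate preceded the fluorescence measurement.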

[16] = target: Androgen receptor (Homo sapiens) (UniProt P10275); experiment: qHTS assay to identify small molecule agonists of the androgen receptor (AR) signaling pathway using the MDA cell line (AID 743040; note: nearly all actives have a fitted effect of over 20% in size; note: potency is the fitted concentration of half-maximal effect)
In short: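 Stable MMTV-luciferase reporter in MDA-kb2 cells; note the promoter carries GR as well as AR response elements. 16 h compound treatment, 37C, 0% CO2; ONE-Glo luminescence endpoint.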

[17] = target: Androgen receptor (Homo sapiens) (UniProt P10275); experiment: qHTS assay to identify small molecule antagonists of the androgen receptor (AR) signaling pathway using the MDA cell line (AID 743042; note: nearly all actives have a fitted effect of over 55% in size)
In short: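 Antagonist mode: compounds plus R1881 agonist added to MDA-kb2 AR-luc cells, incubated 16 h at 37C. Luciferase reporter luminescence quantified, with multiplexed CellTiter-Fluor readout for cell viability.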

[18] = target: Androgen receptor (Homo sapiens) (UniProt P10275); experiment: qHTS assay to identify small molecule antagonists of the androgen receptor (AR) signaling pathway (AID 743035; active = well fitted inhibition curve with a large enough effect in the signal ratio in the repeat runs, not every such curve was filed as active; the % refers to the signal ratio)
In short: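 AR-bla HEK293 reporter cells; 4 h settle at 37C/5% CO2; compound + R1881 agonist, 16 h at 37C; LiveBLAzer B/G FRET substrate 2 h RT; fluorescence intensity read. qHTS format.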

[19] = qHTS assay for identifying genotoxic compounds that show differential cytotoxicity against isogenic chicken DT40 cell lines with known DNA damage response pathways - wild type cell line (AID 743012); note: nearly all actives have a fitted effect of over 60% in size; note: potency is the fitted concentration of half-maximal effect
In short: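 CellTiter-Glo luminescence readout of viability in wild type DT40 cells after 40 h compound exposure at 37 C/5% CO2; 300 cells/well; reagent incubated 30 min at room temperature before reading.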

Measured: Potency

Sequence of Androgen receptor (Homo sapiens) (P10275 whole entry, looked up): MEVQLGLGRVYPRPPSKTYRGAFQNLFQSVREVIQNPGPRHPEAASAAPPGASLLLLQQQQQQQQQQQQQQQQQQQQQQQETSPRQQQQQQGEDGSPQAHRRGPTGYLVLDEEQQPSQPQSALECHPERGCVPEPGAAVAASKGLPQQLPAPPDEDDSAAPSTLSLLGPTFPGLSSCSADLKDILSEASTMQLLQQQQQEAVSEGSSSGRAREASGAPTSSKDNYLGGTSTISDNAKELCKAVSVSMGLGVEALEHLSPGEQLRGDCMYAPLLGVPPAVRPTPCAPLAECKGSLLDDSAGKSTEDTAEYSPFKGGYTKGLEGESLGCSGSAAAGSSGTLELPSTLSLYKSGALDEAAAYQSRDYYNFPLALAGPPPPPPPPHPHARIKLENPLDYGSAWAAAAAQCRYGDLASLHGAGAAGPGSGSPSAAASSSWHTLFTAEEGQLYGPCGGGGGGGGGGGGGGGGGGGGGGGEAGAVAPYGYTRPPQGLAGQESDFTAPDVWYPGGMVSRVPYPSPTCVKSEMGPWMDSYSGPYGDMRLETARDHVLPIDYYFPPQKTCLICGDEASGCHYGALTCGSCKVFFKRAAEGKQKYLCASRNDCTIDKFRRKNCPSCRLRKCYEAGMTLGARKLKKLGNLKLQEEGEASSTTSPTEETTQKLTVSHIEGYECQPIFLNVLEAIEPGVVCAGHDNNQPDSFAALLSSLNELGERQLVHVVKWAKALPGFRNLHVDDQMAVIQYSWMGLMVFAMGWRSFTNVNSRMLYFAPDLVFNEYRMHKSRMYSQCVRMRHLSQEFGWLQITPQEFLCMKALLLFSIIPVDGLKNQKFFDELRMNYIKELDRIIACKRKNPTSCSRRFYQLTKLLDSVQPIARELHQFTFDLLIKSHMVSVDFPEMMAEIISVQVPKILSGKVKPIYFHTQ
Sequence of Aromatase (Homo sapiens) (P11511 whole entry, looked up): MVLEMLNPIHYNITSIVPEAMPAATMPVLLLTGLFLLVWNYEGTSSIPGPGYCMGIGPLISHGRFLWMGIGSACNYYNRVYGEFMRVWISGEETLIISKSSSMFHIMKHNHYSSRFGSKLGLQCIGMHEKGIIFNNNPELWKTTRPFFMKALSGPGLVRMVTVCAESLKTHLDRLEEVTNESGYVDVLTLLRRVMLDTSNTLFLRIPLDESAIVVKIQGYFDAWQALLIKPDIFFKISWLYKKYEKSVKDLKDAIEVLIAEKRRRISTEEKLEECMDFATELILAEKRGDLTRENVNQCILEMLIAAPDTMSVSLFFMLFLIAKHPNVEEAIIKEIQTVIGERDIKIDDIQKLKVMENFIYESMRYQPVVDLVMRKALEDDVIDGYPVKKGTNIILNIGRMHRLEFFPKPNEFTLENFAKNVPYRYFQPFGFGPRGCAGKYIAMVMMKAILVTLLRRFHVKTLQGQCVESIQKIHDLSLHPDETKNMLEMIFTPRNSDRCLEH
Sequence of Estrogen receptor (Homo sapiens) (P03372 whole entry, looked up): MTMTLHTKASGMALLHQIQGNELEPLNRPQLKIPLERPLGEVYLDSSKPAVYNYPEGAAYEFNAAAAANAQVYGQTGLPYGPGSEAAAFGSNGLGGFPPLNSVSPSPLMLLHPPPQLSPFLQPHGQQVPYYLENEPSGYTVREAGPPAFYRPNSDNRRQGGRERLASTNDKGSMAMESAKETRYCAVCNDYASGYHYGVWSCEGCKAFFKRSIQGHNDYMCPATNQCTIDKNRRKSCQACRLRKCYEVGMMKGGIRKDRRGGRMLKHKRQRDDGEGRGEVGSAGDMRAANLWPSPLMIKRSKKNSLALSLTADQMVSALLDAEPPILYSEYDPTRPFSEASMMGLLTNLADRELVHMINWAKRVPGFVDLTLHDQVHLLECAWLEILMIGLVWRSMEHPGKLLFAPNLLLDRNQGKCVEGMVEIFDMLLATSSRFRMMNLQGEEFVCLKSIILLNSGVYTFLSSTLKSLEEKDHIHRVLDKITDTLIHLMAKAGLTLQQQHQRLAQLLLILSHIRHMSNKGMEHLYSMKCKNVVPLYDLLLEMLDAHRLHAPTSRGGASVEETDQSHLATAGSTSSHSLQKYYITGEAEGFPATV

CN1C(=O)CC(c2ccccc2)C1=O (stereo unspecified)
inactive: [1] | [2] | [3] | [4] | [5] | [6] | [7] | [8] | [9] | Aromatase (Homo sapiens)

CC(C)S
not listed: [15] | [16] | [17] | [18] | [19]
inactive: all other assays above

CC(C)Nc1nc(N)nc(Cl)n1
inactive: [1] | [2] | [3] | [4] | [5] | [6] | [7] | [8] | [9] | Aromatase (Homo sapiens)

CC1=C2[C@H](/C=C(\C)C(=O)O)CC[C@@H](C)[C@H]2CC1
not listed: [6] | [11] | [13] | [18] | [19]
inactive: all other assays above

O=S(=O)(O)C(F)(F)F
not listed: [6] | [13] | [15] | [16] | [17] | [18] | [19]
inactive: all other assays above

O=C1CCN(c2ccccc2)N1
active: [2] 68.8 µM
not listed: [3] | [6] | [11] | [19]
inactive: all other assays above

COc1nc(C)nc(NC(=O)NS(=O)(=O)c2ccccc2OCCCl)n1
not listed: [13] | [15] | [16] | [17] | [18] | [19]
inactive: all other assays above

CCCCNCCCC
inactive: [1] | [2] | [3] | [4] | [5] | [10] | [6] | [7] | [8] | [9] | Aromatase (Homo sapiens)

COC(=O)c1ccc2cc(C(=O)OC)ccc2c1
not listed: [15] | [16] | [17] | [18] | [19]
inactive: all other assays above

C=C(C)C(=O)OCCOP(=O)(O)O
not listed: [6] | [13] | [15] | [16] | [17] | [18] | [19]
inactive: all other assays above

Cc1cc(NS(=O)(=O)c2ccc(N)cc2)nc(C)n1
not listed: [3] | [15] | [16] | [17] | [18] | [19]
inactive: all other assays above

CCC(=O)O[C@]1(C(=O)SCF)[C@H](C)C[C@H]2[C@@H]3C[C@H](F)C4=CC(=O)C=C[C@]4(C)[C@@]3(F)[C@@H](O)C[C@@]21C
not listed: [3] | [11] | [14] | [15] | [16] | [17] | [18] | [19]
inactive: all other assays above

CN1CCN(c2c(F)cc3c(=O)c(C(=O)O)cn4c3c2SCC4)CC1
active: [19] 10.6 µM | [2] 18.8 µM | [3] 21.1 µM
not listed: [1] | [15] | [16] | [17] | [18]
inactive: all other assays above

Nc1ccc2ccccc2c1S(=O)(=O)O
inactive: [19] | [2] | [3] | [4] | [5] | [10] | [6] | [7] | [8] | [9]

Cc1ccccc1C(=O)Nc1ccc(C(=O)N2CCCC(O)c3cc(Cl)ccc32)c(C)c1 (stereo unspecified)
inactive: [1] | [4] | [5] | [10] | [7] | [8]
active: [6] 23.7 µM

CCCCc1ccc2nc(NC(=O)OC)[nH]c2c1
inactive: [4] | [5] | [17] | [11] | [9] | Aromatase (Homo sapiens)
active: [19] 0.0569 µM | [2] 0.0804 µM | [3] 0.114 µM | [16] 5.07 µM | [10] 0.114 µM | [13] 2.27 µM

ICCc1ccccc1
not listed: [2] | [3] | [12] | [15] | [16] | [17] | [18] | [19]
inactive: all other assays above

CCOC(=O)CS
inactive: [1] | [5] | [10] | [7] | [8] | [9] | Aromatase (Homo sapiens)

COc1ccc(Nc2ccc(OC)cc2)cc1
active: [13] 3.93 µM
not listed: [2] | [3] | [14] | [15] | [16] | [17] | [18] | [19]
inactive: all other assays above

CN1CCN(C2=Nc3ccccc3Oc3ccc(Cl)cc32)CC1
inactive: [1] | [4] | [5] | [7] | [11] | [8] | [12] | [13] | [14] | [9] | Aromatase (Homo sapiens)

COc1cc2c(cc1N)oc1ccccc12
active: [3] 62.4 µM
inactive: [1] | [4] | [5] | [10] | [6] | [7] | [8] | [9] | Aromatase (Homo sapiens)

C[C@]12CCC(=O)C=C1CC[C@@H]1[C@@H]2CC[C@@]2(C)[C@H]1CC[C@]2(O)C(=O)CO
inactive: [1] | [4] | [5] | [10] | [7] | [8] | [12] | [14] | [9] | Aromatase (Homo sapiens)

CO[Si](C)(C)OC
not listed: [2] | [3] | [15] | [16] | [17] | [18] | [19]
inactive: all other assays above

Oc1ccccc1C=NCc1ccccc1
inactive: [1] | [2] | [4] | [5] | [10] | [7] | [8] | [9] | Aromatase (Homo sapiens)

NNS(=O)(=O)c1ccc(Oc2ccc(S(=O)(=O)NN)cc2)cc1
active: [2] 27.3 µM
not listed: [1] | [15] | [16] | [17] | [18]
inactive: all other assays above
